For nine compounds, Potency and outcome results are on record in PubChem BioAssay (Tox21).

Assay [1] is described as follows: qHTS assay to identify small molecule agonists of the vitamin D receptor (VDR) signaling pathway - cell viability counter screen (AID 743224). Also: series mostly up to about 63 µM; nearly all actives have a fitted effect of over 50% in size. In a few lines:
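Cells: VDR-bla, 2,000/well, settled 4 h. Treatment: compounds in DMSO, 16 h, 37C/5% CO2. Readout: CellTiter-Glo luminescence after 30 min RT.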
(In qHTS, concentration-response curves come from the screen itself.)

The nature of assay [2]: qHTS assay to identify small molecule agonists of the NFkB signaling pathway (AID 1159509; active = well fitted curve in the direction sought with a large enough effect in the signal ratio in the repeat runs, not every such curve was filed as active; the % refers to the signal ratio; also: series mostly up to about 61 µM). In a few lines: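 Pathway activation was measured in ME-180 cells stably expressing beta-lactamase under NF-kB response element control. Substrate cleavage was read as the 460/530 nm emission shift after 5 hr compound incubation.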
A short description of assay [3]: qHTS assay to identify small molecule agonists of the NFkB signaling pathway - cell viability counter screen (AID 1159515; calls by dose curve; also: series mostly up to about 61 µM; nearly all actives have a fitted effect of over 55% in size). In a few lines:
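Cells are seeded (2,000 NFkB-bla ME-180 per well), rested overnight, and dosed with DMSO-dissolved compounds for 5 hr at 37 C. Viability is then read by CellTiter-Glo luminescence after 30 min at room temperature.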

Assay [4] in a line: qHTS assay to identify small molecule agonists of the endoplasmic reticulum stress response signaling pathway (AID 1159516; active = well fitted activation curve with a large enough effect in the signal ratio in the repeat runs, not every such curve was filed as active; the % refers to the signal ratio). In short, it runs like this:
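Cells are seeded at 1,500 per well and incubated overnight. Compounds in DMSO are added for 5 hr at 37 C, then beta-lactamase FRET substrate for 2 hr at room temperature, and fluorescence at 460 and 530 nm is measured.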

Assay [5] can be described thus: qHTS assay to identify small molecule agonists of the endoplasmic reticulum stress response signaling pathway - cell viability counter screen (AID 1159517; calls by dose curve;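 also: HeLa cells carrying an ER stress response element beta-lactamase reporter; series mostly up to about 61 µM; nearly all actives have a fitted effect of over 50% in size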). In short, it runs like this:
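ESRE-bla HeLa cells (1,500/well) were plated overnight at 37 C and exposed to compounds for 5 hr. After the 2 hr beta-lactamase substrate read, CellTiter-Glo went into the same wells, and luminescence was read after 30 min at room temperature.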

The nature of assay [6]: qHTS assay to identify small molecule antagonists of the retinoid-related orphan receptor gamma (ROR-gamma) signaling pathway - cell viability counter screen (AID 1159520). Also: nearly all actives have a fitted effect of over 50% in size. In a few lines: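 Cytotoxicity was read from cellular ATP (CellTiter-Glo luminescence) after 16 hr at 37 C with 1 uM doxycycline induction. The inducer was added 2 hr after compound transfer to Tet-on ROR gamma CHO cells.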

Assay [7] has as its target Nuclear receptor ROR-gamma (Homo sapiens) (UniProt P51449). As to the kind of experiment: qHTS assay to identify small molecule antagonists of the retinoid-related orphan receptor gamma (ROR-gamma) signaling pathway (AID 1159521;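 also: CHO cells with doxycycline inducible ROR-gamma driving an RORE luciferase reporter; top concentration of the series differs between compounds; nearly all actives have a fitted effect of over 50% in size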). In short, it runs like this:
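Luminescence readout (ONE-Glo, 30 min RT) after 16 h doxycycline induction; loss of signal scored as antagonism. CHO cells with TET-inducible RORγ and RORE-LUC reporter; compounds added 2 h before 1 uM final doxycycline.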

A short description of assay [8]: qHTS assay to identify small molecule agonists of the AP-1 signaling pathway - cell viability counter screen (AID 1159525; calls by dose curve; also: nearly all actives have a fitted effect of over 55% in size). In a few lines:
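Intracellular ATP by Cell Titer Glo luminescence (30 min, RT) in the same ME-180 AP-1-bla wells after the 5 h compound exposure at 37 °C. Normalised to tetra n-octyl ammonium bromide and DMSO controls.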

Assay [9] can be described thus: qHTS assay to identify small molecule agonists of the AP-1 signaling pathway (AID 1159526; calls by dose curve).
Assay [10] deals with Retinoic acid receptor RXR-alpha (Homo sapiens) (UniProt P19793). As to the kind of experiment: qHTS assay to identify small molecule agonists of the RXR signaling pathway (AID 1159527; calls by dose curve; also: nearly all actives have a fitted effect of over 35% in size; also: potency is read from the fitted curve at half-maximal effect). In a few lines:
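Agonist mode; 9-cis retinoic acid positive control. HEK 293T UAS-bla reporter cells, 2% charcoal-stripped FBS, 16 hr compound exposure at 37 C/5% CO2. LiveBLAzer B/G FRET substrate 2 hr RT; ex 405, em 460/530 nm.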

A short description of assay [11]: qHTS assay to identify small molecule agonists of the RXR signaling pathway - cell viability counter screen (AID 1159529). In short, it runs like this: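 Luminescence from CellTiter-Glo (30 min, RT) measured viability in the same wells as the beta-lactamase reporter readout. Cells: GeneBLAzer RXR-alpha HEK 293T, 2% charcoal-stripped FBS. Compound exposure 16 hr, 37 C.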

Assay [12] is described as follows: qHTS assay to identify small molecule antagonists of the retinoid acid receptor (RAR) signaling pathway - cell viability counter screen (AID 1159551). Also: nearly all actives have a fitted effect of over 35% in size. In a few lines: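 Cells (C3RL4) are plated, incubated overnight, dosed with compound in DMSO, then given retinol at 1 uM final. After 6 h at 37 C, CellTiter-Glo is added and luminescence read following 30 min at room temperature.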

The nature of assay [13]: qHTS assay to identify small molecule antagonists of the retinoic acid receptor (RAR) signaling pathway (AID 1159552; also: nearly all actives have a fitted effect of over 50% in size; also: potency is read from the fitted curve at half-maximal effect). In short, it runs like this:
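Luminescence from a RARE luciferase reporter in C3RL4 cells served as read-out. Cells received compounds together with 1 uM final retinol and incubated 6 hr at 37 C before detection reagent was added for 30 min at room temperature.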

Assay [14] can be described thus: qHTS assay to identify small molecule agonists of the retinoic acid receptor (RAR) signaling pathway (AID 1159553). In a few lines: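 Seed C3RL4 reporter cells at 1,000 per well and incubate overnight at 37 C. Add compounds in DMSO, incubate 6 hr. Add luciferase reagent, wait 30 min at room temperature, read luminescence.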
Assay [15] in a line: qHTS assay to identify small molecule antagonists of the vitamin D receptor (VDR) signaling pathway - cell viability counter screen (AID 743225). Also: nearly all actives have a fitted effect of over 50% in size. In a few lines: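 Viability counter screen run in the same wells as the beta-lactamase reporter assay: HEK 293T VDR-UAS-bla cells, 16 h compound exposure at 37C with 3 nM (final) 1-alpha,25-dihydroxyvitamin D3. CellTiter-Glo luminescence, 30 min, room temperature.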

Results filed as inconclusive are left out. Values without a mark were called inactive. Calls of active or inactive are those of the source. Unless noted, calls follow the shape of the dose curve; as a rule, active = well fitted curve in the direction sought with a large enough effect in the repeat runs; inconclusive = weak or mixed curves; inactive = no such curve, though single readings can be large; an effect the other way counts as inactive or inconclusive.

Chain of Retinoic acid receptor RXR-alpha (Homo sapiens) (P19793 whole entry, looked up): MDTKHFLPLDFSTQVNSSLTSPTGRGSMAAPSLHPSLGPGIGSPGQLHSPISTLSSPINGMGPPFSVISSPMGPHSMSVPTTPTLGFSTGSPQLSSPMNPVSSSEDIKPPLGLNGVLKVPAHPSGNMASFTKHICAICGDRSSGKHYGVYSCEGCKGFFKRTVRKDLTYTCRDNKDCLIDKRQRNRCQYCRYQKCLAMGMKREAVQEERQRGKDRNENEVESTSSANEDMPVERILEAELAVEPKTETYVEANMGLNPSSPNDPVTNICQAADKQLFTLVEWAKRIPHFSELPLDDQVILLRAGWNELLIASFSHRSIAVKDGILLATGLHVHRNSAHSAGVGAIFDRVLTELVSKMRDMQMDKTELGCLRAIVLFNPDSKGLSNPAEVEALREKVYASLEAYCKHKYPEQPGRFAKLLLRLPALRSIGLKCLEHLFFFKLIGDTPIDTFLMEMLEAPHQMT

Regarding `COc1ccc(CN2CCNCC2)c(OC)c1OC`, the Potency entry in assay [1], in [5], in assay [6], in assay [7], in assay [8] and in assay [10] was “inactive” throughout. The Potency result in assay [11], in [12], in assay [13] and in [14] was “inactive” in each case. The compound was classed as inactive in assay [2], in assay [3], in [4] and in assay [9].

Take `CCCC(C)C1(CC)C(=O)N=C(S)NC1=O` (stereo not drawn): the Potency result in assay [1], in assay [5], in assay [6], in assay [7], in assay [8] and in [10] was “inactive” throughout. Moreover, the Potency result in assay [11], in assay [12], in assay [13] and in assay [14] was “inactive” each time. For the same compound, the call in [2], in [3], in [4] and in [9] was inactive.

On to `NCCOS(=O)(=O)O`, for which the Potency entry in assay [1], in assay [5], in assay [6], in assay [7], in assay [8] and in assay [10] was “inactive” in each case. Moreover, the Potency result in [11], in [12], in assay [13] and in assay [14] was “inactive” in each case. In addition, the compound was called inactive in [2], in [3], in assay [4] and in assay [9].

`N#CC(Br)(Br)C(N)=O`: the compound was called inactive in assay [2], in assay [3], in [4] and in assay [9]. The Potency result in assay [5], in assay [6], in assay [7], in assay [8], in assay [11] and in [12] was “inactive” each time. Also, in assay [14], the Potency result was “inactive”. The Potency is 1.55 µM (active) in assay [10] and 4.86 µM (active) in [13].

In the case of `CNC(=O)Oc1ccccc1C(C)C`, the compound was classed as inactive in assay [2], in [3], in assay [4] and in [9]. Besides, the Potency entry in assay [5], in assay [6], in [7], in assay [8], in assay [11] and in [12] was “inactive” in each case. The Potency entry in assay [13] and in [14] was “inactive” throughout. Further, the Potency in [10] is 49 µM (active).

For the compound `NC1(c2ccccc2)CCCCC1`, the Potency result in assay [1], in [15], in [5], in [6], in assay [7] and in assay [8] was “inactive” in each case. Besides, the Potency result in assay [10], in [11], in [12], in assay [13] and in assay [14] was “inactive” throughout. In addition, the compound was classed as inactive in assay [2], in [3], in assay [4] and in assay [9].

In the case of `CC(C)(O)C(Cl)(Cl)Cl`, the compound was called inactive in assay [2], in assay [3], in assay [4] and in assay [9]. The Potency entry in [5], in assay [6], in [7], in assay [8], in assay [10] and in assay [11] was “inactive” throughout. Further, the Potency entry in assay [12], in assay [13] and in [14] was “inactive” throughout.

In the case of `O=c1[nH]c2ccccc2o1`, the Potency entry in assay [1], in assay [5], in [6], in assay [7], in [8] and in [10] was “inactive” throughout. Further, the Potency entry in assay [11], in assay [12], in assay [13] and in [14] was “inactive” in each case. For the same compound, the result in assay [2], in [3], in assay [4] and in assay [9] was inactive.

For the compound `CC(C)NCC(O)c1ccc([N+](=O)[O-])cc1` (stereo not drawn), the call in [2], in [3], in assay [4] and in [9] was inactive. Besides, the Potency entry in assay [5], in assay [6], in assay [7], in assay [8], in assay [10] and in [11] was “inactive” each time. For the same compound, the Potency result in assay [12], in assay [13] and in assay [14] was “inactive” in each case.
